# “And” between values parts separate entries of the source, which are not always exact repeats. Equal values may be shown once. The whole screen tested about 5,500 compounds, of which about 2,000 (36%) were called active. Another 18% or so got no clear call; they are omitted. Rule as the data show it: active = normalized growth mostly below about 0.91 (no sharp cut-off); inconclusive = no clear call, values can overlap the other calls; inactive = mostly above about 0.92. The list shows a part of the results.
# Test: chemical genetic growth profiling, strain panel (AID 1159580);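 also: tested at 20 µM; growth read once vehicle control cultures reached saturation at 30 °C; 1 = growth at the plate median or of vehicle wells; lower values mean less growth of the strain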
# Conditions: S. cerevisiae deletion strains, growth OD
compound,measurement,setting,value
C=C(C)[C@H]1CC=C(C(=O)O)CC1,normalized growth,"locus YAL013W, strain DEP1, stronger effect = lower value",1.01 (inactive)
same,normalized growth,"locus YAL021C, strain ccr4, stronger effect = lower value",0.968 (inactive)
same,normalized growth,"locus YAL026C, strain drs2, stronger effect = lower value",0.958 (inactive)
same,normalized growth,"locus YAL030W, strain snc1, stronger effect = lower value",0.985 (inactive)
same,normalized growth,"locus YBL061C, strain skt5, stronger effect = lower value",0.986 (inactive)
same,normalized growth,"locus YBR009C, strain hhf1, stronger effect = lower value",0.939 (inactive)
same,normalized growth,"locus YBR021W, strain FUR4, stronger effect = lower value",0.82 (active)
same,normalized growth,"locus YBR023C, strain chs3, stronger effect = lower value",0.985 (inactive)
same,normalized growth,"locus YBR171W, strain sec66, stronger effect = lower value",0.961 (inactive)
same,normalized growth,"locus YBR229C, strain ROT2, stronger effect = lower value",1.01 (inactive)
same,normalized growth,"locus YBR231C, strain swc5, stronger effect = lower value",0.939 (inactive)
same,normalized growth,"locus YBR279W, strain paf1, stronger effect = lower value",0.972 (inactive)
same,normalized growth,"locus YCL011C, strain gbp2, stronger effect = lower value",0.973 (inactive)
same,normalized growth,"locus YCL016C, strain dcc1, stronger effect = lower value",0.979 (inactive)
same,normalized growth,"locus YCL029C, strain bik1, stronger effect = lower value",0.938 (inactive)
same,normalized growth,"locus YCL061C, strain MRC1, stronger effect = lower value",0.944 (inactive)
same,normalized growth,"locus YCL069W, strain vba3, stronger effect = lower value",0.984 (inactive)
same,normalized growth,"locus YCR088W, strain abp1, stronger effect = lower value",0.994 (inactive)
same,normalized growth,"locus YDL005C, strain med2, stronger effect = lower value",0.97 (inactive)
same,normalized growth,"locus YDL035C, strain GPR1, stronger effect = lower value",0.926 (inactive)
same,normalized growth,"locus YDL040C, strain nat1, stronger effect = lower value",0.995 (inactive)
same,normalized growth,"locus YDL074C, strain BRE1, stronger effect = lower value",0.945 (inactive)
same,normalized growth,"locus YDL101C, strain DUN1, stronger effect = lower value",0.976 (inactive)
same,normalized growth,"locus YDL134C, strain PPH21, stronger effect = lower value",0.944 (inactive)
same,normalized growth,"locus YDL185W, strain tfp1, stronger effect = lower value",0.871 (active)
same,normalized growth,"locus YDL192W, strain arf1, stronger effect = lower value",0.957 (inactive)
same,normalized growth,"locus YDR001C, strain nth1, stronger effect = lower value",0.986 (inactive)
same,normalized growth,"locus YDR069C, strain doa4, stronger effect = lower value",0.999 (inactive)
same,normalized growth,"locus YDR101C, strain arx1, stronger effect = lower value",0.926 (inactive)
same,normalized growth,"locus YDR137W, strain rgp1, stronger effect = lower value",1.04 (inactive)
same,normalized growth,"locus YDR159W, strain sac3, stronger effect = lower value",0.94 (inactive)
same,normalized growth,"locus YDR162C, strain NBP2, stronger effect = lower value",0.989 (inactive)
same,normalized growth,"locus YDR195W, strain ref2",0.844 (active)
same,normalized growth,"locus YDR297W, strain sur2, stronger effect = lower value",0.971 (inactive)
same,normalized growth,"locus YDR318W, strain mcm21, stronger effect = lower value",0.938 (inactive)
same,normalized growth,"locus YDR334W, strain swr1, stronger effect = lower value",0.971 (inactive)
same,normalized growth,"locus YDR335W, strain msn5, stronger effect = lower value",0.975 (inactive)
same,normalized growth,"locus YDR388W, stronger effect = lower value",0.952 (inactive)
same,normalized growth,"locus YDR392W, strain spt3, stronger effect = lower value",0.934 (inactive)
same,normalized growth,"locus YDR502C, strain sam2, stronger effect = lower value",0.926 (inactive)
same,normalized growth,"locus YEL003W, strain gim4, stronger effect = lower value",0.943 (inactive)
same,normalized growth,"locus YEL037C, strain rad23, stronger effect = lower value",0.988 (inactive)
same,normalized growth,"locus YEL061C, strain CIN8 (second series), stronger effect = lower value",0.991 (inactive)
same,normalized growth,"locus YEL061C, strain CIN8, stronger effect = lower value",1 (inactive)
same,normalized growth,"locus YER015W, strain faa2, stronger effect = lower value",0.98 (inactive)
same,normalized growth,"locus YER016W, strain bim1, stronger effect = lower value",0.992 (inactive)
same,normalized growth,"locus YER110C, stronger effect = lower value",0.925 (inactive)
same,normalized growth,"locus YER111C, strain swi4, stronger effect = lower value",0.98 (inactive)
same,normalized growth,"locus YER155C, strain BEM2 (second series), stronger effect = lower value",1 (inactive)
same,normalized growth,"locus YER155C, strain BEM2, stronger effect = lower value",0.947 (inactive)
same,normalized growth,"locus YER167W, strain BCK2, stronger effect = lower value",0.978 (inactive)
same,normalized growth,"locus YFR010W, strain ubp6, stronger effect = lower value",0.978 (inactive)
same,normalized growth,"locus YGL078C, strain dbp3, stronger effect = lower value",0.804 (active)
same,normalized growth,"locus YGL086W, strain mad1, stronger effect = lower value",0.965 (inactive)
same,normalized growth,"locus YGL167C, strain pmr1, stronger effect = lower value",0.978 (inactive)
same,normalized growth,"locus YGL173C, strain kem1, stronger effect = lower value",0.949 (inactive)
same,normalized growth,"locus YGL227W, strain vid30, stronger effect = lower value",0.975 (inactive)
same,normalized growth,"locus YGL240W, strain doc1, stronger effect = lower value",0.956 (inactive)
same,normalized growth,"locus YGL248W, strain PDE1, stronger effect = lower value",0.97 (inactive)
same,normalized growth,"locus YGL253W, strain hxk2, stronger effect = lower value",0.944 (inactive)
same,normalized growth,"locus YGR135W, strain pre9, stronger effect = lower value",0.903 (inactive)
same,normalized growth,"locus YGR252W, strain gcn5, stronger effect = lower value",0.606 (active)
same,normalized growth,"locus YHR013C, strain ard1, stronger effect = lower value",0.993 (inactive)
same,normalized growth,"locus YHR027C, strain rpn1, stronger effect = lower value",0.96 (inactive)
same,normalized growth,"locus YHR030C, strain SLT2, stronger effect = lower value",0.997 (inactive) and 0.788 (active)
same,normalized growth,"locus YHR079C, strain IRE1 (second series), stronger effect = lower value",0.941 (inactive)
same,normalized growth,"locus YHR079C, strain IRE1, stronger effect = lower value",0.703 (active)
same,normalized growth,"locus YHR094C, strain hxt1, stronger effect = lower value",0.955 (inactive)
same,normalized growth,"locus YHR129C, strain ARP1, stronger effect = lower value",0.984 (inactive)
same,normalized growth,"locus YHR142W, strain chs7, stronger effect = lower value",0.96 (inactive)
same,normalized growth,"locus YHR200W, strain rpn10, stronger effect = lower value",0.961 (inactive)
same,normalized growth,"locus YIL066C, strain RNR3, stronger effect = lower value",0.963 (inactive)
same,normalized growth,"locus YIL073C, strain SPO22, stronger effect = lower value",0.978 (inactive)
same,normalized growth,"locus YIL125W, strain kgd1, stronger effect = lower value",0.78 (active)
same,normalized growth,"locus YIR030C, strain dcg1, stronger effect = lower value",0.961 (inactive)
same,normalized growth,"locus YJL092W, strain hpr5, stronger effect = lower value",0.983 (inactive)
same,normalized growth,"locus YJL095W, strain BCK1 (second series), stronger effect = lower value",0.985 (inactive)
same,normalized growth,"locus YJL095W, strain BCK1, stronger effect = lower value",0.98 (inactive) and 0.786 (active)
same,normalized growth,"locus YJL115W, strain asf1, stronger effect = lower value",0.983 (inactive)
same,normalized growth,"locus YJL129C, strain trk1, stronger effect = lower value",0.911 (inactive)
same,normalized growth,"locus YJL134W, strain LCB3, stronger effect = lower value",0.996 (inactive)
same,normalized growth,"locus YJL154C, strain vps35, stronger effect = lower value",0.99 (inactive)
same,normalized growth,"locus YJL164C, strain tpk1, stronger effect = lower value",0.97 (inactive)
same,normalized growth,"locus YJL166W, strain qcr8, stronger effect = lower value",0.981 (inactive)
same,normalized growth,"locus YJL168C, strain set2, stronger effect = lower value",0.968 (inactive)
same,normalized growth,"locus YJL187C, strain SWE1 (second series), stronger effect = lower value",0.955 (inactive)
same,normalized growth,"locus YJR043C, strain POL32, stronger effect = lower value",0.916 (inactive)
same,normalized growth,"locus YJR066W, strain TOR1, stronger effect = lower value",0.747 (active)
same,normalized growth,"locus YKL009W, strain mrt4, stronger effect = lower value",0.954 (inactive)
